Results: PubChem BioAssay AID463173 (ICCB-Longwood Screening Facility, Harvard Medical School, 2010)
The whole screen tested about 52,000 compounds, of which about 4,300 (8.3%) were called active. What follows is part of a selection rich in actives, with near analogues and random picks from the rest. Values without a mark were called inactive. No stated cut-off is given here; in the data, active means survival mostly below about 52% (no sharp cut-off); inactive means mostly above about 56%.

Each compound was assayed on DeltatarO mutant (assay: S. aureus survival, RN4220 and DeltatarO strains – OD600, teichoic acid synthesis inhibitors, primary screen (AID 463173)). Details: S. aureus RN4220 wild type/DeltatarO growth, OD600, 18 h, stronger effect = lower value, screened at 18.75 µg/mL (by protocol).

Compared with `O=C(NCc1ccc(Cl)cc1)c1cc(S(=O)(=O)N2CCCCC2)c[nH]1`, `COc1ccc(Br)cc1CNC(=O)C1CCCCN1S(=O)(=O)c1ccc(F)cc1` (centres undefined) is lower in survival: 103% for the first, 81% for the second.

Going from `Cc1ccc(-n2ncc3c(NC4CCCCC4)ncnc32)cc1` to `Cc1cccc(N(C(=O)c2csnn2)C(C(=O)NC2CCCCC2)c2ccco2)c1` (centres undefined), the survival falls from 88% to 87%.

Going from `Cc1ccccc1NCc1cccn1-c1nnc(N2CCOCC2)s1` to `COc1ccc(NCc2cccn2-c2nnc(N3CCOCC3)s2)c(OC)c1`, the survival falls from 112% to 78%.

First: Cc1ccc(C(=O)c2oc3ccccc3c2NC(=O)c2cc(-c3ccc(Cl)cc3)on2)cc1
Second: Nc1c(-c2nc(-c3ccc(Cl)cc3)cs2)c2ccccn2c1C(=O)c1ccc2c(c1)OCO2
The survival of the first is lower: 87% for the first, 101% for the second.

Compared with `CC1CCC(NC(=O)c2ccc3c(c2)N(Cc2cccc(Cl)c2)C(=O)c2ccccc2S3(=O)=O)CC1` (centres undefined), `O=C1N(Cc2ccccc2)c2ccc(Cl)cc2C1(O)c1c[nH]c2ccccc12` (centres undefined) is lower in survival: 74% for the first, 66% for the second.

Going from `COc1ccc2[nH]c(=O)c(CN(CCO)S(=O)(=O)c3ccc(Cl)c(C(F)(F)F)c3)cc2c1` to `COc1ccccc1CNS(=O)(=O)c1ccc(-c2cc(C(F)(F)F)on2)s1`, the survival rises from 98% to 102%.

Compared with `CCNC(=O)c1ccc(NC(=O)N2CCCCc3ccccc32)cc1`, `Cc1cc(NC(=O)NCc2ccc3c(c2)CCN3C(=O)c2ccccc2)ccc1Br` is higher in survival: 102% for the first, 116% for the second.

First: CCOc1ccc(NC(=O)CCS(=O)(=O)c2ccc3c(c2)n(C)c(=O)c(=O)n3C)cc1
Second: CCCCCC(=O)N(c1ccc(OCC)cc1)S(=O)(=O)c1ccc2c(c1)n(C)c(=O)n2C
The survival of the first is lower: 87% for the first, 111% for the second.

Going from `COc1ccc(N(C(=O)c2ccccc2)S(=O)(=O)c2ccc3c(c2)n(C)c(=O)n3C)cc1` to `COc1ccc(C(=O)N(c2ccc(OC)cc2)S(=O)(=O)c2ccc3c(c2)n(C)c(=O)n3C)cc1`, the survival falls from 89% to 84%.

Compared with `CCOc1ccc(N(C(=O)c2ccccc2F)S(=O)(=O)c2ccc3c(c2)n(C)c(=O)n3C)cc1`, `CCOc1ccc(N(C(=O)c2ccc(C)cc2)S(=O)(=O)c2ccc3c(c2)n(C)c(=O)n3C)cc1` is lower in survival: 47% for the first, 45% for the second.

Going from `CCc1nc2ccc(C(=O)N3CCN(c4cccc(OC)c4)CC3)cc2nc1CC` to `COc1cccc(C(=O)NCC(c2ccc3c(c2)OCO3)N2CCN(C)CC2)c1` (centres undefined), the survival rises from 83% to 112%.

Compared with `CC(C)c1cnc2c(c1SCC(=O)Nc1cccc([N+](=O)[O-])c1)c(=O)n(C)c(=O)n2C`, `Cc1ccc(-c2nc3ccccc3n3c(-c4ccccc4)c4c(=O)n(C)c(=O)n(C)c4c23)cc1` is higher in survival: 69% for the first, 97% for the second.

Going from `CC1CCN(S(=O)(=O)c2ccc3c(c2)N(CC(=O)N2CCN(c4ccc(Cl)cc4)CC2)C(=O)CO3)CC1` to `COc1ccc(C)cc1NC(=O)CN1C(=O)COc2ccc(S(=O)(=O)N3CCOCC3)cc21`, the survival rises from 62% to 98%.

Compared with `Cc1ccc(-c2nnc(SCC(=O)NCCC(C)C)nc2-c2ccc(C)cc2)cc1`, `COc1ccc(-c2nnc(SCC(=O)NCc3ccc(C)cc3)nc2-c2ccc(OC)c(OC)c2)cc1OC` is lower in survival: 104% for the first, 76% for the second.

First: Cc1cc(C)cc(NC(=O)CSc2nccn2C2CCCC2)c1
Second: Cc1ccc(F)cc1NC(=O)CCc1c(C)nn(-c2ccc(N3CCCC3)nn2)c1C
The survival of the first is higher: 94% for the first, 78% for the second.

First: COc1ccc(-n2nnnc2C2CCN(S(=O)(=O)c3ccc(C)cc3)CC2)cc1
Second: COc1ccc(N2CC(NC(=O)c3ccco3)CC2=O)cc1 (centres undefined)
The survival of the first is higher: 99% for the first, 58% for the second.

Compared with `Cc1ccc(C)c(CN2C(=O)C(O)(c3c[nH]c4ccccc34)c3ccccc32)c1` (centres undefined), `O=C1N(Cc2ccccc2Cl)c2ccccc2C1(O)c1c[nH]c2ccccc12` (centres undefined) is lower in survival: 142% for the first, 64% for the second.

Going from `O=C1N(Cc2ccccc2)c2ccccc2C1(O)c1c[nH]c2ccccc12` (centres undefined) to `CC(C)N1C(=O)C(O)(c2c[nH]c3ccccc23)c2ccccc21` (centres undefined), the survival rises from 55% to 129%.

Going from `CCCCN1C(=O)C(O)(c2c[nH]c3ccccc23)c2cc(Br)ccc21` (centres undefined) to `CCc1nn(CC(=O)NCCCc2ccccc2)c(=O)c2cc3ccccc3n12`, the survival rises from 50% to 90%.

Compared with `CCc1ccccc1NC(=O)Nc1c[nH]c(=O)[nH]c1=O`, `C/C(=N\NC(N)=O)C1CC(Cc2ccccc2)C(=O)O1` (centres undefined) is lower in survival: 75% for the first, 57% for the second.

First: c1ccc(Nc2c(-c3ccccc3)nc3ncccn23)cc1
Second: CCOC(=O)c1c(Nc2ccc(O)cc2)nnc(-c2ccccc2)c1-c1ccccc1
The survival of the first is lower: 81% for the first, 95% for the second.

First: O=C(OCc1cc(=O)n2nc(-c3cccs3)sc2n1)c1ccccc1
Second: CCOC(=O)c1cnc(-c2ccccc2)nc1Nc1ccc(C)cc1
The survival of the first is lower: 65% for the first, 90% for the second.

Going from `CN(C)CCCNC(=O)C(=O)NCC(c1ccc2c(c1)OCO2)N1CCOCC1` (centres undefined) to `CN(C)CCNC(=O)C(=O)NCC(c1ccc2c(c1)OCO2)N1CCOCC1` (centres undefined), the survival falls from 106% to 69%.

First: CNC(=O)C(=O)NCC(c1ccc2c(c1)OCO2)N1CCOCC1 (centres undefined)
Second: O=C(NCCO)C(=O)NCC(c1ccc2c(c1)OCO2)N1CCOCC1 (centres undefined)
The survival of the first is higher: 89% for the first, 75% for the second.

Going from `COc1ccc(CNC(=O)C(=O)NCC(c2ccc3c(c2)OCO3)N2CCOCC2)cc1` (centres undefined) to `COc1ccc(CCNC(=O)C(=O)NCC(c2ccc3c(c2)OCO3)N2CCOCC2)cc1OC` (centres undefined), the survival falls from 99% to 69%.

Compared with `CC(C)(C)CC(=O)NCC(c1ccc2c(c1)OCO2)N1CCOCC1` (centres undefined), `COCCCNC(=O)C(=O)NCC(c1ccc2c(c1)OCO2)N1CCOCC1` (centres undefined) is higher in survival: 80% for the first, 95% for the second.

First: CCOc1ccc(C(=O)NCC(c2ccc3c(c2)OCO3)N2CCN(C)CC2)cc1 (centres undefined)
Second: CCOc1ccc(C(C(=O)NC2CCCC2)N(Cc2ccco2)C(=O)Cn2nnc3ccccc32)cc1OC (centres undefined)
The survival of the first is lower: 78% for the first, 110% for the second.

Compared with `CC1=C(C(=O)Nc2cccc(C(F)(F)F)c2)C(c2ccccc2)n2ncnc2N1` (centres undefined), `COc1cccc(N2CC(NC(=O)COc3ccc4ccccc4c3)CC2=O)c1` (centres undefined) is higher in survival: 103% for the first, 107% for the second.

Going from `COc1ccc(CN2C3CCCC2CC(NC(=O)NC2CCCCC2)C3)cc1` (centres undefined) to `COc1cccc(N2CC(NC(=O)C3CCCCC3)CC2=O)c1` (centres undefined), the survival rises from 85% to 144%.

First: COc1ccc(-c2cccc(NS(=O)(=O)c3cc(C)ccc3OC)c2)nn1
Second: COc1ccc(CNS(=O)(=O)c2ccc(-c3cc(C(F)(F)F)on3)s2)cc1OC
The survival of the first is higher: 122% for the first, 118% for the second.

First: CC1CCCCN1C(=O)CSc1nnc2c3ccccc3n(CC(=O)O)c2n1 (centres undefined)
Second: COc1ccccc1CNC(=O)C1CCCN(C(=O)c2cnn(-c3ccc(F)cc3)c2-n2cccc2)C1 (centres undefined)
The survival of the first is higher: 97% for the first, 76% for the second.

First: CCOC(=O)c1c(C)[nH]c(C)c1S(=O)(=O)N1CCCC(C(=O)Nc2cc(C)ccc2C)C1 (centres undefined)
Second: O=C(Nc1cccc(F)c1)C1CCCN(S(=O)(=O)c2cccc3cccnc23)C1 (centres undefined)
The survival of the first is higher: 83% for the first, 70% for the second.

Compared with `CCN(C(=O)Cn1nnc2sc3c(c2c1=O)CCC(C(C)(C)C)C3)c1cccc(C)c1` (centres undefined), `COc1ccc(N2CC(NC(=O)c3ccco3)CC2=O)cc1OC` (centres undefined) is higher in survival: 78% for the first, 89% for the second.

Compared with `COc1cccc(N2CC(NC(=O)C3CC3)CC2=O)c1` (centres undefined), `COc1cccc(OCC(=O)NC2CC(=O)N(c3cccc(OC)c3)C2)c1` (centres undefined) is higher in survival: 105% for the first, 106% for the second.

First: COc1ccccc1CNc1ncnc2c1c(-c1ccccc1)cn2-c1ccc(Br)cc1
Second: CCOC(=O)c1c(Oc2ccc(C(C)=O)cc2)nnc(-c2ccccc2)c1-c1ccccc1
The survival of the first is higher: 80% for the first, 67% for the second.

First: CCNS(=O)(=O)c1cccs1
Second: CCOC(=O)c1c(C)oc2ncnc(Nc3ccc(CC)cc3)c12
The survival of the first is higher: 96% for the first, 85% for the second.

First: Cc1nn(CC(=O)Nc2ccccc2F)c(=O)c2c(C)n(-c3ccc(Cl)cc3)nc12
Second: CCOC(=O)c1c(C)oc2nc(C)nc(Nc3ccc(C)c(Cl)c3)c12
The survival of the first is higher: 102% for the first, 89% for the second.

`CCOC(=O)c1c(C)oc2nc(C)nc(Nc3ccc(CC)cc3)c12` gave a survival of 115%.

With `CCOc1ccc(N(C(=O)c2ccc(OC)cc2)S(=O)(=O)c2ccc3c(c2)n(C)c(=O)n3C)cc1` the survival was 37% (active).
For `CCOc1ccc(N(CC(=O)OC)S(=O)(=O)c2ccc3c(c2)n(C)c(=O)c(=O)n3C)cc1`, the survival was 46% (active).
In the case of `CCOc1ccc(N(C(=O)c2ccc(Cl)cc2)S(=O)(=O)c2ccc3c(c2)n(C)c(=O)n3C)cc1`, the survival is reported as 37% (active).
With `Cc1ccccc1CN1C(=O)C(O)(c2c[nH]c3ccccc23)c2cc(Cl)ccc21` (centres undefined) the survival was -2% (active).
With `Cc1ccc(CN2C(=O)C(O)(c3c[nH]c4ccccc34)c3cc(Cl)ccc32)cc1` (centres undefined) the survival was -3% (active).
For `CCN1C(=O)C(O)(c2c[nH]c3ccccc23)c2cc(Br)ccc21` (centres undefined), the survival was 55% (active).
In the case of `COc1ccc(C(=O)NCC(c2ccc3c(c2)OCO3)N2CCN(C)CC2)cc1` (centres undefined), the survival is reported as 47% (active).
`COc1ccc(CCNC(=O)C(=O)NCC(c2ccc3c(c2)OCO3)N2CCOCC2)cc1` (centres undefined) was tested, and the survival was 32% (active).
`CC(C)(C)C(=O)NCC(c1ccc2c(c1)OCO2)N1CCOCC1` (centres undefined) was tested, and the survival was 0% (active).
`O=C(NCCCO)C(=O)NCC(c1ccc2c(c1)OCO2)N1CCOCC1` (centres undefined) was tested, and the survival was 37% (active).
With `COCCNC(=O)C(=O)NCC(c1ccc2c(c1)OCO2)N1CCOCC1` (centres undefined) the survival was 0% (active).
With `COc1ccc(OC)c(CNS(=O)(=O)c2ccc(-c3cc(C(F)(F)F)on3)s2)c1` the survival was -4% (active).
For `COc1cccc(N2CC(NC(=O)C3CCCC3)CC2=O)c1` (centres undefined), the survival was 46% (active).
In the case of `COc1cccc(N2CC(NC(=O)c3ccco3)CC2=O)c1` (centres undefined), the survival is reported as 37% (active).
With `COc1ccc(OCC(=O)NC2CC(=O)N(c3cccc(OC)c3)C2)cc1` (centres undefined) the survival was 0% (active).
`CCOC(=O)c1c(Nc2ccc(F)cc2)nnc(-c2ccccc2)c1-c1ccccc1` was tested, and the survival was -3% (active).
In the case of `CCOC(=O)c1c(Nc2ccccc2)nnc(-c2ccccc2)c1-c1ccccc1`, the survival is reported as 6% (active).
In the case of `CCOC(=O)c1c(Nc2ccc(C)cc2)nnc(-c2ccccc2)c1-c1ccccc1`, the survival is reported as 1% (active).
With `CCOC(=O)c1c(Nc2ccc(C)c(C)c2)nnc(-c2ccccc2)c1-c1ccccc1` the survival was -5% (active).
